{"source": "PubChem BioAssay (Tox21)", "note": "“And” between values parts separate entries of the source, which are not always exact repeats. Equal entries are not always repeated. Records with an inconclusive call do not appear. Unmarked numbers belong to inactive results. The source made the active and inactive calls. Calls come from the whole dose curve; as a rule, active = well fitted cell-killing curve with a large enough effect in the repeat runs; inconclusive = weak or mixed curves, or effect the other way; inactive = flat fitted curve, though single readings scatter. % is set by controls: 0 for no effect and ±100 for the full control effect; potency is the fitted concentration of half-maximal effect."}
{"experiment": "qHTS RealTime-Glo MT Cell Viability Assay in HEK293 cells - 32 hour (AID 1224868); note: nearly all actives have a fitted effect of over 50% in size; for activity change, negative = cytotoxic: top concentration of the series differs between compounds", "settings": "RealTime-Glo luminescence; series mostly up to 76.8 µM", "description": "National Center for Advancing Translational Sciences [NCATS]\nNIH Chemical Genomics Center [NCGC]\nU.S. Environmental Protection Agency [EPA]\nNational Institutes of Environmental Health Sciences [NIEHS]\nNational Toxicology Program [NTP]\nU.S. Food and Drug Administration [FDA]\nMeasure of cell viability is critical in the cell-base assay. Analysis of cell viability is necessary for the characterization of cell responses to cytotoxic drugs and environmental stress. A RealTime-Glo MT Cell Viability Assay to monitor cell viability in real time of continues cell culture during 40 hours of compound treatment was used to screen Tox21 10K library compounds in Hek293 cells. The RealTime-Glo MT Cell Viability Assay is a nonlytic, homogeneous, bioluminescent method to measure cell viability in real time using a simple, plate-based method. The assay involves adding NanoLuc luciferase and a cell-permeant prosubstrate to cells in culture. Viable cells reduce the proprietary prosubstrate to generate a substrate for NanoLuc luciferase. This substrate diffuses from cells into the surrounding culture medium, where it is rapidly used by the NanoLuc Enzyme to produce a luminescent signal. The signal correlates with the number of viable cells, making the assay well suited for cytotoxicity studies.\nTox21 Assay Protocol Summary:\nThe mixture of Hek293 cell suspension and reagents were dispensed at 600cells/6 ul/well in 1536-well tissue culture treated black solid bottom plates using a Multidrop dispenser. After the assay plates were incubated at a 37 C/5% CO2 incubator for 5 hours, 23 nL of compounds dissolved in DMSO, positive and negative controls was transferred to the assay plate by a pintool work station. The plates were incubated at 37 C for 40 hours. The luminescence intensity were measured at 0h, 8h, 16h, 24h, 32h and 40h time points using ViewLux plate reader during compound treatment."}
{"smiles": "C=CC(=O)OCC(COC(=O)C=C)(COC(=O)C=C)COC(=O)C=C", "Potency": "3.89 µM (active)"}
{"smiles": "CCC(C)(C)C(=O)OC1=C(c2ccc(Cl)cc2Cl)C(=O)OC12CCCCC2", "Potency": "inactive"}
{"smiles": "CCCCCCCCCCCCCC[P+](CCCCCC)(CCCCCC)CCCCCC", "note": "(tested in a mixture with another compound)", "Potency": "4.9 µM (active)"}
{"smiles": "[CH3][Hg][Cl]", "Potency": "4.35 µM (active)"}
{"smiles": "COc1cc(N)c(Cl)cc1C(=O)NC1CN2CCC1CC2", "note": "(stereo not given)", "Potency": "inactive"}
{"smiles": "ClC(Cl)=C(Cl)Cl", "Potency": "inactive"}
{"smiles": "CCC[CH2][Sn]([CH2]CCC)([CH2]CCC)[O]C(=O)c1ccccc1", "Potency": "0.389 µM (active)"}
{"smiles": "Cn1[nH]nnc1=S", "Potency": "inactive"}
{"smiles": "Oc1ccc(C2(c3ccc(O)cc3)c3ccccc3-c3ccccc32)cc1", "Potency": "43.6 µM (active)"}
{"smiles": "CC(Cc1ccc(C(C)(C)C)cc1)CN1C[C@@H](C)O[C@@H](C)C1", "note": "(stereo not given in full)", "Potency": "inactive"}
{"smiles": "COS(=O)(=O)c1ccc(C)cc1", "Potency": "inactive"}
{"smiles": "CCCCCCCCCC[N+](C)(C)CCCCCCCCCC", "Potency": "1.1 µM (active)"}
{"smiles": "Brc1c(Br)c(Br)c(Oc2c(Br)c(Br)c(Br)c(Br)c2Br)c(Br)c1Br", "activity change, negative = cytotoxic": "5.03% [at 15.8 µM]"}
{"smiles": "NC(=O)CCl", "Potency": "inactive"}
{"smiles": "ClC1=C(Cl)C2(Cl)C3C(Cl)C=CC3C1(Cl)C2(Cl)Cl", "note": "(stereo not given)", "Potency": "49.2 µM (active) and 49 µM (active)"}
{"smiles": "CN(C)C1CSSSC1", "Potency": "inactive"}
{"smiles": "C[C@]12CC[C@H](O)C[C@H]1CC[C@@H]1[C@@H]2C[C@@H](O)[C@]2(C)[C@@H](C3=CC(=O)OC3)CC[C@]12O", "Potency": "0.692 µM (active)"}
{"smiles": "Cc1cc(Cl)ccc1O[C@H](C)C(=O)O", "Potency": "inactive"}
{"smiles": "COc1cccc2c1C(=O)c1c(O)c3c(c(O)c1C2=O)C[C@@](O)(C(=O)CO)CC3OC1CC(N2CCOC(OC)C2)C(O)C(C)O1", "note": "(stereo not given in full)", "Potency": "0.0301 µM (active)"}
{"smiles": "CC(=O)c1cc(C(C)(C)C)cc2c1CCC2(C)C", "Potency": "inactive"}
{"smiles": "O=CC(Br)(Br)Br", "Potency": "2.45 µM (active)"}
{"smiles": "ClCCN1CCOCC1", "Potency": "inactive"}
{"smiles": "CC1(C)CN=C(NN=C(/C=C/c2ccc(C(F)(F)F)cc2)/C=C/c2ccc(C(F)(F)F)cc2)NC1", "Potency": "38.9 µM (active)"}
{"smiles": "S=C(SSC(=S)N1CCCCC1)N1CCCCC1", "Potency": "15.1 µM (active)"}
{"smiles": "O=c1[nH]c2ccccc2n1C1CCN(CCCC(c2ccc(F)cc2)c2ccc(F)cc2)CC1", "Potency": "17.4 µM (active) and 16.9 µM (active)"}
{"smiles": "C=CC(=O)OCCCCOC(=O)C=C", "Potency": "34.7 µM (active)"}
{"smiles": "CCCSP(=O)(OCC)SCCC", "Potency": "inactive"}
{"smiles": "CCN(CC)c1c([N+](=O)[O-])cc(C(F)(F)F)c(N)c1[N+](=O)[O-]", "Potency": "19.5 µM (active)"}
{"smiles": "O=c1oc2ccccc2c(O)c1Cc1c(O)c2ccccc2oc1=O", "Potency": "inactive"}
{"smiles": "COC[C@H](C)N(C(=O)CCl)c1c(C)csc1C", "Potency": "inactive"}
{"smiles": "CCCCCCCCCCCCCCCC[N+](C)(C)C", "Potency": "9.42 µM (active) and 21.9 µM (active) and 8.49 µM (active)"}
{"smiles": "CC(C)OS(C)(=O)=O", "Potency": "inactive"}
{"smiles": "COP(N)(=S)OC", "Potency": "inactive"}
{"smiles": "Oc1c(Cl)c(Cl)cc(Cl)c1Cl", "Potency": "47.6 µM (active)"}
{"smiles": "Oc1ccc2ccc3cccc4ccc1c2c34", "Potency": "15.5 µM (active)"}
{"smiles": "O=[N+]([O-])c1cc(C(F)(F)F)c(Cl)c([N+](=O)[O-])c1Cl", "Potency": "5.49 µM (active)"}
{"smiles": "CCCCCCCCCCBr", "Potency": "inactive"}
{"smiles": "C[C@@H](Oc1ccc(Cl)cc1Cl)C(=O)O", "Potency": "inactive"}
{"smiles": "Oc1ccc(C2(c3ccc(O)cc3)CCCCC2)cc1", "Potency": "52.1 µM (active)"}
{"smiles": "C[C@@H]1O[C@@H](O[C@@H]2C=C3CC[C@@H]4[C@H](CC[C@]5(C)[C@@H](c6ccc(=O)oc6)CC[C@]45O)[C@@]3(C)CC2)[C@H](O)[C@H](O)[C@H]1O", "Potency": "0.0213 µM (active)"}
